According to the OligoGym collection:

Target: SSX3
Experiment: pooled miR-30 sensor sort-seq; sequence = guide strand
Conditions: shRNA
Also: reference of the scale not given here.

Sequence	sensor-assay potency score (higher = more potent)
TTCTCCGAGACTTTCATCTTTT	-0.696
CATCTGAGGACGTTGAACCTGA	-0.724
ATATCATGTTAATCTTCTCAGA	-1.24
TTGAACCTGATTCCCACGGTTA	-0.528
TATCATGTTAATCTTCTCAGAG	-0.0343
TAACAGAATGACACACTTCAAG	-1.11

Target: SSX4B
Experiment: as above
Conditions: shRNA

Sequence	sensor-assay potency score (higher = more potent)
AACCATTTTCTTCCTCTGCTGG	-0.606
TTCATAAACCACCAGCTGCTTT	-1.07
ATTCCTGTGGTTTCGATCGTTA	-0.284
TTAGTCATGACCTCATAGTTTA	-0.622
TGTCTTGTTAATCTTCTCCAAG	-1.4
TTTAGCTTCATATACACATAGA	-0.61
TAATCTTCTCCAAGGTACTTGG	-0.322
TGATATTTGAGCATCATCCCTG	0.125
TTGTTAATCTTCTCCAAGGTAC	-0.679
TCTCTGATATTTGAGCATCATC	-2.01
TTAATCTTCTCCAAGGTACTTG	0.0289
TTTAGTCATGACCTCATAGTTT	-0.792

Target: SSX5
Experiment: as above
Conditions: shRNA

Sequence	sensor-assay potency score (higher = more potent)
TACACAAACTGAAATATGCATT	-0.947
TTTGAGAACCAACCCTAGGTCT	-0.607
TTGCTCATCAGTGAAAACGCTA	-0.328
TGGTATTTGAGAACCAACCCTA	-0.335
AACAGAAACACTAACATCGAAC	-0.742
TTGTTAACCTTCTCAGAGGTAT	-0.473
TTCTCTCACGCACTCTGTGGGT	-1.32
TTCTCGGGCGTGATCTTCGGGA	-0.793
TGCTTTTGCATCTTCTCTGGTA	-0.325
TTGCTTTCTCTCACGCACTCTG	0.108
TTCATAAATCACCAGTTGCTTT	-1.18
TTTCTCTCACGCACTCTGTGGG	-0.559

Target: ST6GAL2
Experiment: as above
Conditions: shRNA

Sequence	sensor-assay potency score (higher = more potent)
TTAATGATGCGTATGGTGGTTT	-0.296
TAAGATTTGCGGAATATGGGGC	0.141
AAGTAGTCGTCATCCTCCGGGT	-0.429
TACACGTGCACCTCTCTGCACA	-0.913
TTCTCTTTAGTGTTCTCCTGGA	0.105
TTGAATCTTCTCTTTAGTGTTC	0.135
TTTGGTTGAATCTTCTCTTTAG	-0.877
TTTATGTTCAAACCCATCTTGG	-0.693
TTTATTCCCAACATCTTTCTCA	0.384
TTGGTTGAATCTTCTCTTTAGT	-0.57
